Growth yield data for 33 compounds are collected here from the supplement of paper PMC8007513.

Structures can show the parent of a compound that is named as a salt. ± gives the standard error. Out of some 1,300 compounds screened, about 75 (6%) showed an effect of 50% or more. This excerpt belongs to a sample that is enriched for strong results.

In this experiment the test system is Trichoderma virens ATCC 9645. The experiment is described as follows: growth yield (OD600) relative to untreated control; higher = less growth inhibition. To be noted: compound concentration: 100 uM. In short, it runs like this:
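Spores of Trichoderma virens ATCC 9645, taken from potato dextrose agar plates grown for 7 days, were suspended at 15,000 spores ml^−1 in potato dextrose broth. In 96-well plates, 100 μl aliquots held library compounds at 100 μM final, either alone or together with a biocide at 200 ng ml^−1, and were grown at 30 °C. A BioTek EL800 read OD600 at 40 h and 72 h. Growth values are given relative to the control lacking both agents and are means of duplicate screens.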

In the case of `CCc1oc2ccccc2c1C(=O)c1cc(Br)c(O)c(Br)c1` [Benzbromarone], the growth yield by setting is: (40 h) 40.7 ± 5.7%; (72 h) 77.8 ± 4.8%.

Take `Cc1cc(NS(=O)(=O)c2ccc(N)cc2)no1` [Sulfamethoxazole]: the growth yield (40 h) is 40 ± 4.8% and the growth yield (72 h) turned out to be 82.9 ± 2.1%.

`CC(=C(CCO)SSCC1CCCO1)N(C=O)Cc1cnc(C)nc1N` (stereo in doubt) [Fursultiamine Hydrochloride]: the growth yield is 104 ± 5.2% (40 h) and 101 ± 3.1% (72 h).

For `NS(=O)(=O)c1cc(C2(O)NC(=O)c3ccccc32)ccc1Cl` (stereo unspecified) [Chlorthalidone], the growth yield is, setting by setting: (40 h) 102 ± 3.6%; (72 h) 105 ± 3.7%.

Take `Cc1cc(N)c2ccccc2[n+]1CCCCCCCCCC[n+]1c(C)cc(N)c2ccccc21` [Dequalinium dichloride]: the growth yield was 2.54 ± 1.6% (40 h) and 2.2 ± 1.4% (72 h).

On to `CCOCCn1c(N2CCCN(C)CC2)nc2ccccc21` [Emedastine], for which the growth yield by setting is: (40 h) 98.96 ± 0.16%; (72 h) 96.9 ± 2.7%.

Take `COc1cc2nc(N3CCN(C(=O)c4ccco4)CC3)nc(N)c2cc1OC` [Prazosin hydrochloride]: the growth yield reads like this: (40 h) 105 ± 5.7%; (72 h) 101 ± 1.4%.

In the case of `N=C(N)N/N=C/c1c(Cl)cccc1Cl` [Guanabenz acetate], the growth yield (40 h) worked out at 91.5 ± 1.9% and the growth yield (72 h) is 90.7 ± 3.2%.

Take `CCN1CCCC(OC(=O)C(c2ccccc2)c2ccccc2)C1` (stereo not drawn) [Piperidolate hydrochloride]: the growth yield was found to be 106 ± 0.79% (40 h) and 105 ± 1.8% (72 h).

Take `CN1CCN(CCCN2c3ccccc3Sc3ccc(S(=O)(=O)N(C)C)cc32)CC1` [Thioproperazine dimesylate]: the growth yield reads like this: (40 h) 64.5 ± 11%; (72 h) 90.7 ± 4.1%.

For `NS(=O)(=O)c1cc2c(cc1C(F)(F)F)NCNS2(=O)=O` [Hydroflumethiazide], the growth yield runs as follows: (40 h) 102 ± 2.4%; (72 h) 100 ± 3.1%.

In the case of `CC(C)NC[C@H](O)COc1ccc(CC(N)=O)cc1` [(S)-(-)-Atenolol], the growth yield (40 h) is 100 ± 1.6% and the growth yield (72 h) worked out at 101 ± 1.5%.

Consider `NC(N)=Nc1nc(CSCC/C(N)=N/S(N)(=O)=O)cs1` [Famotidine], for which the growth yield runs as follows: (40 h) 103 ± 1.9%; (72 h) 101 ± 1.3%.

`O=c1[nH]c(=O)n([C@H]2C[C@H](O)[C@@H](CO)O2)cc1F` [Floxuridine]: the growth yield runs as follows: (40 h) 11.1 ± 3.8%; (72 h) 46.3 ± 9.3%.

`Clc1ccc(C(Cn2ccnc2)OCc2ccsc2Cl)c(Cl)c1` (stereo not drawn) [Tioconazole]: the growth yield was 2.22 ± 1.6% (40 h) and 1.89 ± 0.84% (72 h).

For `COC(=O)[C@H](c1ccccc1Cl)N1CCc2sccc2C1` [Clopidogrel], the growth yield turned out to be 76.9 ± 1.6% (40 h) and 82 ± 1.1% (72 h).

In the case of `COc1cc(C)nc(-n2nc(C)cc2OC)n1` [Epirizole], the growth yield worked out at 111 ± 3.8% (40 h) and 109 ± 3.8% (72 h).

`CO/N=C(\C(=O)N[C@@H]1C(=O)N2C(C(=O)O)=C(COC(N)=O)CS[C@H]12)c1ccco1` [Cefuroxime sodium salt] gave a growth yield (40 h) of 96.9 ± 2.9% and a growth yield (72 h) of 89.9 ± 1.1%.

`COc1cc(N)c(Cl)cc1C(=O)NC1CCN(CCCOc2ccc(F)cc2)CC1OC` (stereo unspecified) [Cisapride]: the growth yield runs as follows: (40 h) 108%; (72 h) 109%.

Take `COC(=O)CCc1ccc(OCC(O)CNC(C)C)cc1` (stereo unspecified) [Esmolol hydrochloride]: the growth yield was 105 ± 4.6% (40 h) and 100 ± 1.5% (72 h).

For the compound `CN(C/C=C/C#CC(C)(C)C)Cc1cccc2ccccc12` [Terbinafine], the growth yield (40 h) stood at 2.7 ± 0.16% and the growth yield (72 h) came to 2.52%.

On to `CC1(C)[C@@H](OC(=O)CCC(=O)O)CC[C@]2(C)[C@H]3C(=O)C=C4[C@@H]5C[C@@](C)(C(=O)O)CC[C@]5(C)CC[C@@]4(C)[C@]3(C)CC[C@@H]12` [Carbenoxolone disodium salt], for which the growth yield runs as follows: (40 h) 95 ± 4.1%; (72 h) 94.6 ± 2.1%.

As for `CCN(CC)C(=S)SSC(=S)N(CC)CC` [Disulfiram], the growth yield by setting is: (40 h) 27.2 ± 17%; (72 h) 67.8 ± 12%.

In the case of `Nc1nc2c(ncn2COC(CO)CO)c(=O)[nH]1` [Ganciclovir], the growth yield runs as follows: (40 h) 106 ± 4.3%; (72 h) 103 ± 4%.

With `OCCOCCN1CCN(C2=Nc3ccccc3Sc3ccccc32)CC1` [Quetiapine hemifumarate], the growth yield (40 h) is 108 ± 15% and the growth yield (72 h) turned out to be 106 ± 12%.

With `CC(=O)c1ccc2c(c1)N(CCCN1CCC(CCO)CC1)c1ccccc1S2` [Piperacetazine], the growth yield was determined as 124 ± 8.6% (40 h) and 119 ± 8.9% (72 h).

Regarding `NC[C@H]1CC[C@H](C(=O)O)CC1` [Tranexamic acid], the growth yield by setting is: (40 h) 99.75 ± 0.64%; (72 h) 102.2 ± 0.73%.

`CO[C@@H]1[C@@H](OC(N)=O)[C@@H](O)[C@H](Oc2ccc3c(O)c(NC(=O)c4ccc(O)c(CC=C(C)C)c4)c(=O)oc3c2C)OC1(C)C` [Novobiocin sodium salt] registered a growth yield (40 h) of 92 ± 1.8% and a growth yield (72 h) of 115 ± 4.7%.

In the case of `CC[N+](CC)(CC)CCC(O)(c1ccccc1)C1CCCCC1` (stereo unspecified) [Tridihexethyl chloride], the growth yield was 103 ± 6.3% (40 h) and 101 ± 4.5% (72 h).

`CC(C)NCC(O)c1ccc2ccccc2c1` (stereo not drawn) [Pronethalol hydrochloride]: the growth yield is, setting by setting: (40 h) 98.6 ± 2.1%; (72 h) 99.3 ± 2%.

For the compound `CC(=O)N[C@@H](CC(C)C)C(=O)O` [N-Acetyl-L-leucine], the growth yield (40 h) was 103 ± 3% and the growth yield (72 h) was 103 ± 2.7%.

On to `CC(C)(C)NC[C@H](O)COc1ccccc1C1CCCC1` [Penbutolol sulfate], for which the growth yield by setting is: (40 h) 109 ± 6.2%; (72 h) 110 ± 5.1%.

Turning to `CN(C)[C@@H]1C(O)=C(C(N)=O)C(=O)[C@@]2(O)C(O)=C3C(=O)c4c(O)ccc(Cl)c4[C@@H](O)[C@H]3C[C@@H]12` [Demeclocycline hydrochloride], the growth yield (40 h) was 82.6 ± 3.2% and the growth yield (72 h) worked out at 85.1 ± 5.6%.
